For four molecules, outcome and AC50 results are on record in PubChem BioAssay (EPA / NIEHS).

Assay [1] deals with human Peroxisome Proliferator-activated Receptor alpha (PPARa), PPARA (gene 5465) (UniProt Q07869). The experiment in a line: ATG_PPARa_TRANS: Attagene TRANS-FACTORIAL HepG2 Assay for human Peroxisome Proliferator-activated Receptor alpha (PPARa) (AID 2283001; active means hit-call score of the fitted dose curve at least 0.9, where 1 is the maximum). The essentials:
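Reporter transcripts quantified by RT-PCR plus capillary electrophoresis after 24 h treatment, fitted upward relative to DMSO. Cells: human HepG2 transiently carrying multiple GAL4-UAS reporter units driven by NR-Gal4 chimeras.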

The target in assay [2] is human Peroxisome Proliferator-activated Receptor delta (PPARd), PPARD (gene 5467) (UniProt Q03181). The experiment in a line: ATG_PPARd_TRANS: Attagene TRANS-FACTORIAL HepG2 Assay for human Peroxisome Proliferator-activated Receptor delta (PPARd) (AID 2283002; active means hit-call score of the fitted dose curve at least 0.9, where 1 is the maximum). The essentials: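 Read-out is induced reporter mRNA, quantified by RT-PCR with fluorescent labelling and capillary electrophoresis after 24 h dosing. Cells are HepG2 transiently carrying multiple GAL4-UAS reporter units driven by exogenous NR-GAL4 chimeras; DMSO serves as baseline.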
Sequence of human Peroxisome Proliferator-activated Receptor delta (PPARd), PPARD (gene 5467) (Q03181 whole entry, looked up, the tested form may be a part): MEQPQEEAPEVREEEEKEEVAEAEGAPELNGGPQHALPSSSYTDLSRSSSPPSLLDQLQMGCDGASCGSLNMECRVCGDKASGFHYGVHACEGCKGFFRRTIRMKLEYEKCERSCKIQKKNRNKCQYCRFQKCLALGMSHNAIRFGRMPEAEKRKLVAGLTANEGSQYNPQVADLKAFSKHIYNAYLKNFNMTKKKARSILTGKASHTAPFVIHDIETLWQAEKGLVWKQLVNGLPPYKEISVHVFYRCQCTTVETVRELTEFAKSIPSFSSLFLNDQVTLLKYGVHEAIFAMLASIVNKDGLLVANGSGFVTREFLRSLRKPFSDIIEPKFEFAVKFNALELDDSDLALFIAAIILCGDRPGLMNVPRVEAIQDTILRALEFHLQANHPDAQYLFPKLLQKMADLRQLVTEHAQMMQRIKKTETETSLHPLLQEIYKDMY

Read-out in assay [3]: Intercellular Adhesion Molecule 1 (ICAM1), ICAM1 (gene 3383)
Nature of the assay: BSK_3C_ICAM1: BioMAP Diversity Plus: 3C Assay for Intercellular Adhesion Molecule 1 (ICAM1) Biomarker Activity (AID 2283003). Particulars: primary human endothelial cells (HUVEC); actives raise or lower the signal. The essentials:
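Chemicals are dosed onto primary human umbilical vein endothelium (3C system). After 24 h, ICAM-1 is measured by ELISA, and responses are fitted bidirectionally relative to DMSO.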

The target in assay [4] is Retinoic acid receptor alpha (Homo sapiens) (UniProt P10276). Nature of the assay: ATG_RARa_TRANS: Attagene TRANS-FACTORIAL HepG2 Assay for human Retinoic Acid Receptor alpha (RARa) (AID 2283005; active means hit-call score of the fitted dose curve at least 0.9, where 1 is the maximum). An outline of the steps: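 Reporter transcripts, measured by RT-PCR with fluorescent labeling and capillary electrophoresis after 24 h dosing, reflect activity of an exogenous human RARa–GAL4 fusion in transiently transfected HepG2. Fitted for increase relative to DMSO.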

The nature of assay [5]: BSK_3C_Proliferation: Cell Proliferation Assessment in the BioMAP Diversity Plus: 3C Assay (AID 2283006).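 On AC50: potency may reflect either rise or fall in cell number versus DMSO.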 The note with it: primary human endothelial cells (HUVEC). An outline of the steps:
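Cells (human umbilical vein endothelial, sub-confluent) receive test chemical; after 48 h they are fixed in 10% trichloroacetic acid, stained with 0.1% SRB and read at 560 nm. Activity is referenced to DMSO, fitting increases and decreases.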

Assay [6] addresses Nuclear receptor subfamily 1 group I member 2 (Homo sapiens) (UniProt O75469). Nature of the assay: ATG_PXR_TRANS: Attagene TRANS-FACTORIAL HepG2 Assay for human Pregnane X Receptor (PXR) (AID 2283008; active means hit-call score of the fitted dose curve at least 0.9, where 1 is the maximum). The essentials: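 Transient HepG2 transfectants carrying multiplexed reporter transcription units; PXR activity read through a Gal4 chimera. 24 h exposure. RT-PCR/CE fluorescence; upward curve fit referenced to DMSO.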

Assay [7] deals with human Retinoic Acid Receptor gamma (RARg), RARG (gene 5916) (UniProt P13631). Nature of the assay: ATG_RARg_TRANS: Attagene TRANS-FACTORIAL HepG2 Assay for human Retinoic Acid Receptor gamma (RARg) (AID 2283009; active means hit-call score of the fitted dose curve at least 0.9, where 1 is the maximum). An outline of the steps:
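TRANS format measured activity of exogenous NR-GAL4 fusion (RARg) in transfected HepG2 liver cells after 24 h dosing. Induced reporter RNA was detected by RT-PCR/capillary electrophoresis fluorescence, analysed in the positive direction against DMSO.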

For assay [8], the target named is human RAR-related Orphan Receptor beta (RORb), RORB (gene 6096) (UniProt Q92753). Nature of the assay: ATG_RORb_TRANS: Attagene TRANS-FACTORIAL HepG2 Assay for human RAR-related Orphan Receptor beta (RORb) (AID 2283010; active means hit-call score of the fitted dose curve at least 0.9, where 1 is the maximum). An outline of the steps: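 Transfect HepG2 with multiple GAL4-UAS reporter transcription units; dose chemicals for 24 h; isolate RNA, reverse-transcribe and PCR-amplify reporter sequences; label, digest and resolve fragments by capillary electrophoresis; fit increases relative to DMSO.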
Sequence of human RAR-related Orphan Receptor beta (RORb), RORB (gene 6096) (Q92753 whole entry, looked up, the tested form may be a part): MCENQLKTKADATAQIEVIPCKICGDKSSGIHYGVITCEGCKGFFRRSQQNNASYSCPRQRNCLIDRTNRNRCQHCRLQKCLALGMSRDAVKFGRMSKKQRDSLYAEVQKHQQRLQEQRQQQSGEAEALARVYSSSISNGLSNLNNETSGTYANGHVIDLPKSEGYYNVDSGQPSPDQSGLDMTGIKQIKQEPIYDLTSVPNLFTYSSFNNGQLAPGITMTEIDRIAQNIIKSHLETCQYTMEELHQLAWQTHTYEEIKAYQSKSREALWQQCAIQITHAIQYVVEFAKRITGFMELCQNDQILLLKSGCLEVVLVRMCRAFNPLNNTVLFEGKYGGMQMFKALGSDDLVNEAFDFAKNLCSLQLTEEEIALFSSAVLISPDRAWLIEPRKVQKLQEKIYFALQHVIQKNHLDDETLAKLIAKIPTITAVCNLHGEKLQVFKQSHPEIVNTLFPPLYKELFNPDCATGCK

The target of assay [9] is human Retinoid X Receptor beta (RXRb), RXRB (gene 6257) (UniProt P28702). The experiment in a line: ATG_RXRb_TRANS: Attagene TRANS-FACTORIAL HepG2 Assay for human Retinoid X Receptor beta (RXRb) (AID 2283013; active means hit-call score of the fitted dose curve at least 0.9, where 1 is the maximum). The essentials: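 Chimeric receptor-Gal4 activity was assessed in transiently transfected human HepG2 cells after 24 h exposure. Transcripts from GAL4-UAS reporters were quantified by fluorescent RT-PCR and capillary electrophoresis, with DMSO as negative control and baseline.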
Sequence of human Retinoid X Receptor beta (RXRb), RXRB (gene 6257) (P28702 whole entry, looked up, the tested form may be a part): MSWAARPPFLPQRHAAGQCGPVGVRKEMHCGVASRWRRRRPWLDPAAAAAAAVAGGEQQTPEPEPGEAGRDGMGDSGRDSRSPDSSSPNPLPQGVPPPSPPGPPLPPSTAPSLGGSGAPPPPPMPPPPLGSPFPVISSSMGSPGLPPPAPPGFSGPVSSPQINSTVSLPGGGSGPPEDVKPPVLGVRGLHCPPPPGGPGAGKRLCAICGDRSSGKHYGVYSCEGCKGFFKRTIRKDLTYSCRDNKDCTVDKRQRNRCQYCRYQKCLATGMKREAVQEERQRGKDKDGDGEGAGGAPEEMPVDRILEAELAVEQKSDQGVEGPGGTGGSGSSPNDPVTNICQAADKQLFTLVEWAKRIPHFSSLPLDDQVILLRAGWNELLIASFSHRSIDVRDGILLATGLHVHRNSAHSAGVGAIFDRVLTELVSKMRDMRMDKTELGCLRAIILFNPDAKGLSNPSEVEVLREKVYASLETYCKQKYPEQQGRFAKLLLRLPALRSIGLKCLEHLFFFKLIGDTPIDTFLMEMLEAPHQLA

Assay [10] addresses human Thyroid Receptor alpha (THRa1), THRA (gene 7067) (UniProt P10827). Nature of the assay: ATG_THRa1_TRANS: Attagene TRANS-FACTORIAL HepG2 Assay for human Thyroid Receptor alpha (THRa1) (AID 2283014; active means hit-call score of the fitted dose curve at least 0.9, where 1 is the maximum). The essentials: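 Reporter transcript induction, read by capillary electrophoresis of 6-FAM-labelled RT-PCR products, reflects activity of a transfected THRa1-Gal4 fusion in HepG2 liver cells. Cells were dosed for 24 h; activity was fitted in the positive direction against DMSO.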

Read-out in assay [11]: E-selectin (Homo sapiens) (UniProt P16581)
The experiment in a line: BSK_3C_Eselectin: BioMAP Diversity Plus: 3C Assay for Eselectin Biomarker Activity (AID 2283015).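 On outcome: cell surface E-selectin protein quantified by ELISA 24 h after dosing.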 The note with it: primary human endothelial cells (HUVEC); actives raise or lower the signal. An outline of the steps: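 ELISA read-out of E-selectin on endothelial monolayers after 24 h chemical treatment. Human umbilical vein primary cells served as the system, with DMSO defining baseline activity for bidirectional fitting.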

Read-out in assay [12]: Interleukin-1 alpha (IL1a), IL1A (gene 3552)
The experiment in a line: BSK_BE3C_IL1a: BioMAP Diversity Plus: BE3C Assay for Interleukin-1 alpha (IL1a) Biomarker Activity (AID 2283016). The note with it: primary human bronchial epithelial cells; actives raise or lower the signal. The essentials:
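Signal from IL-1a ELISA, taken 24 h after chemical dosing of human bronchial epithelial cells, is compared with DMSO as baseline using bidirectional curve fitting.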

Read-out in assay [13]: Monocyte Chemoattractant Protein-1 (MCP1), CCL2 (gene 6347)
Nature of the assay: BSK_3C_MCP1: BioMAP Diversity Plus: 3C Assay for Monocyte Chemoattractant Protein-1 (MCP1) Biomarker Activity (AID 2283017). Particulars: primary human endothelial cells (HUVEC); actives raise or lower the signal. An outline of the steps: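 ELISA read-out of MCP-1 from human umbilical vein endothelial cell cultures harvested 24 h post-dosing. Gain or loss of signal was fitted relative to DMSO.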

Read-out in assay [14]: Monocyte Chemoattractant Protein-1 (MCP1), CCL2 (gene 6347)
Nature of the assay: BSK_4H_MCP1: BioMAP Diversity Plus: 4H Assay for Monocyte Chemoattractant Protein-1 (MCP1) Biomarker Activity (AID 2283018). Particulars: primary human endothelial cells (HUVEC); actives raise or lower the signal. An outline of the steps:
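Endothelial cells from umbilical vein were treated with test chemical, then after 24 h MCP-1 levels were quantified by ELISA; endpoint values came from bidirectional fitting with DMSO as baseline of activity.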

Read-out in assay [15]: Human Leukocyte Antigen - DR isotype (HLADR), HLA-DRA (gene 3122)
Nature of the assay: BSK_3C_HLADR: BioMAP Diversity Plus: 3C Assay for Human Leukocyte Antigen - DR isotype (HLADR) Biomarker Activity (AID 2283019).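 On outcome: ELISA of cell-surface HLA-DR on HUVEC 24 h after dosing.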 Particulars: primary human endothelial cells (HUVEC); actives raise or lower the signal. An outline of the steps:
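ELISA readout of surface HLA-DR on human umbilical vein endothelium, taken 24 h after chemical treatment. Gain- and loss-of-signal were both fitted relative to DMSO.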

Read-out in assay [16]: Interleukin-8 (IL8), CXCL8 (gene 3576)
Nature of the assay: BSK_3C_IL8: BioMAP Diversity Plus: 3C Assay for Interleukin-8 (IL8) Biomarker Activity (AID 2283020). The note with it: primary human endothelial cells (HUVEC); actives raise or lower the signal. An outline of the steps: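 Endothelial primary cells of human umbilical vein origin are dosed with chemical; after 24 h the IL-8 biomarker is measured by ELISA, and concentration–response is fitted in both directions versus DMSO.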

Read-out in assay [17]: Monokine induced gamma interferon (MIG), CXCL9 (gene 4283)
The experiment in a line: BSK_3C_MIG: BioMAP Diversity Plus: 3C Assay for Monokine induced gamma interferon (MIG) Biomarker Activity (AID 2283021).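 On AC50: MIG protein level measured by immunoassay in the treated endothelial cultures.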 The note with it: primary human endothelial cells (HUVEC); actives raise or lower the signal. The essentials:
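Endothelial primary cells (human umbilical vein) are dosed with test chemical in the 3C system. MIG levels are measured by ELISA at 24 h and fitted in both directions relative to DMSO.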

Assay [18] addresses human Retinoic Acid Receptor beta (RARb), RARB (gene 5915) (UniProt P10826). Nature of the assay: ATG_RARb_TRANS: Attagene TRANS-FACTORIAL HepG2 Assay for human Retinoic Acid Receptor beta (AID 2283004; active means hit-call score of the fitted dose curve at least 0.9, where 1 is the maximum). The essentials:
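Transient transfection of HepG2 with multiple reporter units → chemical dosing, 24 h → total RNA isolation → RT with oligo(dT) → reporter-specific PCR, 6-FAM primer extension, HpaI digest → capillary electrophoresis. Positive direction vs DMSO control.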

Assay [19] deals with Peroxisome proliferator-activated receptor gamma (Homo sapiens) (UniProt P37231). The experiment in a line: ATG_PPARg_TRANS: Attagene TRANS-FACTORIAL HepG2 Assay for human Peroxisome Proliferator-activated Receptor-gamma (PPARg) (AID 2283007; active means hit-call score of the fitted dose curve at least 0.9, where 1 is the maximum). The essentials:
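Multiplexed reporter transcription units in HepG2, 24 h dosing, reporter transcripts quantified by fluorescent RT-PCR and capillary electrophoresis. Increase over DMSO scored.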

Assay [20] concerns the target Retinoic acid receptor RXR-alpha (Homo sapiens) (UniProt P19793). Nature of the assay: ATG_RXRa_TRANS: Attagene TRANS-FACTORIAL HepG2 Assay for human Retinoid X Receptor alpha (RXRa) (AID 2283012; active means hit-call score of the fitted dose curve at least 0.9, where 1 is the maximum). An outline of the steps:
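Measures exogenous chimeric NR-GAL4 activity in transfected HepG2 liver cells after 24 h of dosing. Induced reporter mRNA was detected by RT-PCR with capillary electrophoresis, and gain of signal was analysed against DMSO.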

Results filed as inconclusive are left out. Activity calls are given as the source filed them. How the source made its calls, unless noted: active means hit-call score of the fitted dose curve at least 0.9, where 1 is the maximum; inactive means score below 0.9.

Sequence of E-selectin (Homo sapiens) (P16581 whole entry, looked up): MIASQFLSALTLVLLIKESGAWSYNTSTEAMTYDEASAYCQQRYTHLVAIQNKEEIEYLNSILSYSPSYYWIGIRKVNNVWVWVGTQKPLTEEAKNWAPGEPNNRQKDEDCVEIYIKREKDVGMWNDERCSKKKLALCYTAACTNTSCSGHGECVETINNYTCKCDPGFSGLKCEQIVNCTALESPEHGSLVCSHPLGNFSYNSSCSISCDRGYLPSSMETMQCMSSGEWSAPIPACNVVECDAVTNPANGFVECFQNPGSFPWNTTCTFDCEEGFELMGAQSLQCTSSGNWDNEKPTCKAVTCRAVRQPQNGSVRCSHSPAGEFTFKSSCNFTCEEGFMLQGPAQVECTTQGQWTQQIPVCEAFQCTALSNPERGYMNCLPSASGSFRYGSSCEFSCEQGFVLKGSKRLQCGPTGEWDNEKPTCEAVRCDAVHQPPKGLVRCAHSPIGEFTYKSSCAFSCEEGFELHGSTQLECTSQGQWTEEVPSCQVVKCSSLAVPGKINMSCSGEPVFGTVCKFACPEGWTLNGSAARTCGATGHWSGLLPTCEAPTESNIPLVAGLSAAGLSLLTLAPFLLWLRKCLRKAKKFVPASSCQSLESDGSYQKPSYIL
Sequence of human Thyroid Receptor alpha (THRa1), THRA (gene 7067) (P10827 whole entry, looked up, the tested form may be a part): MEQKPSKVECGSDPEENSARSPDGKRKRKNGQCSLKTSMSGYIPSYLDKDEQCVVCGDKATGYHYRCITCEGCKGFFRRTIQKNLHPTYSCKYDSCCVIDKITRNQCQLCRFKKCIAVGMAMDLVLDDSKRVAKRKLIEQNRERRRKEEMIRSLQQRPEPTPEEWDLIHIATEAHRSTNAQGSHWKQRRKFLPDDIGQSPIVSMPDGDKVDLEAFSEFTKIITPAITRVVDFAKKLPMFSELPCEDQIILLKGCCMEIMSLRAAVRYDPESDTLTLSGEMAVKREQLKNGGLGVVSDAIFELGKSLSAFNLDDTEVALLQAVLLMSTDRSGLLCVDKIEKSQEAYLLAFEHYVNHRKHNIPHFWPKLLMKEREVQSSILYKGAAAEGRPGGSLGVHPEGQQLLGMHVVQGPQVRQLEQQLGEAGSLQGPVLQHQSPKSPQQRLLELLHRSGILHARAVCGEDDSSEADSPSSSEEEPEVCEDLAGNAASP
Sequence of human Peroxisome Proliferator-activated Receptor alpha (PPARa), PPARA (gene 5465) (Q07869 whole entry, looked up, the tested form may be a part): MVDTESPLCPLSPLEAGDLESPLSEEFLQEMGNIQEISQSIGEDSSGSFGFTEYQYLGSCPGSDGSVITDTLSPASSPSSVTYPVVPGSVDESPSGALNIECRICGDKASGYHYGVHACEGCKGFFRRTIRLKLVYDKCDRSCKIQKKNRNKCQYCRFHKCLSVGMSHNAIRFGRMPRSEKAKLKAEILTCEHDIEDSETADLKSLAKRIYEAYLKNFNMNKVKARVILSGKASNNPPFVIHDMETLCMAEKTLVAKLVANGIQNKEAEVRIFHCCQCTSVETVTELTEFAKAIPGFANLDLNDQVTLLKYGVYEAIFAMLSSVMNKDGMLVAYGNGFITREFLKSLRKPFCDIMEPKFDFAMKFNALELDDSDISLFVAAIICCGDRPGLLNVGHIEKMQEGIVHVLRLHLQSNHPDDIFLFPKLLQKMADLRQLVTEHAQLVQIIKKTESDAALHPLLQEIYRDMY
Sequence of human Retinoic Acid Receptor gamma (RARg), RARG (gene 5916) (P13631 whole entry, looked up, the tested form may be a part): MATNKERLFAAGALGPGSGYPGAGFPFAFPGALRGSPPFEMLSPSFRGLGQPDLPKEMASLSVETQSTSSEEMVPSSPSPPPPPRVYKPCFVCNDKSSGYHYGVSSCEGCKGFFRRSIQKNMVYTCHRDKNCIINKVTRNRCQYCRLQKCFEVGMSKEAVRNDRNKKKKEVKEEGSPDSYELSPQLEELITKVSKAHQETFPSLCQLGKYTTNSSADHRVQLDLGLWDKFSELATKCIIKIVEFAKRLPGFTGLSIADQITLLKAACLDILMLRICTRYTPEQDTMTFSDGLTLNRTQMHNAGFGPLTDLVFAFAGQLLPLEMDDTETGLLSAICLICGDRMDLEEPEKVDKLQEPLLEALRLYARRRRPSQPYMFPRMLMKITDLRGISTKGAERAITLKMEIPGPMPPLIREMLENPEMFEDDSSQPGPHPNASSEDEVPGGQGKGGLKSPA
Sequence of Retinoic acid receptor RXR-alpha (Homo sapiens) (P19793 whole entry, looked up, the tested form may be a part): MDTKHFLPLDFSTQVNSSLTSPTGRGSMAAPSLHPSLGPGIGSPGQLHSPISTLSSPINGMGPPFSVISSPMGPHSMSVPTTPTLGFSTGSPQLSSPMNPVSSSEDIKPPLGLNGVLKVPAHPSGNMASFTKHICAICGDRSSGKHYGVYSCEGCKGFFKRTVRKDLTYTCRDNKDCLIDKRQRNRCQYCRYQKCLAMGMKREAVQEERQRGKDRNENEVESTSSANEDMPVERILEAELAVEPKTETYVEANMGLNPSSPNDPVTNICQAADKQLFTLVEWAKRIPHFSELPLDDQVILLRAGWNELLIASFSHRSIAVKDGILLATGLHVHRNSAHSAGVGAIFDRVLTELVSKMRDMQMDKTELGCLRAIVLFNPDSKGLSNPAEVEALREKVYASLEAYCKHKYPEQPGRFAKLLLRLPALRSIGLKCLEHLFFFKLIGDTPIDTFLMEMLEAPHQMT
Sequence of Peroxisome proliferator-activated receptor gamma (Homo sapiens) (P37231 whole entry, looked up): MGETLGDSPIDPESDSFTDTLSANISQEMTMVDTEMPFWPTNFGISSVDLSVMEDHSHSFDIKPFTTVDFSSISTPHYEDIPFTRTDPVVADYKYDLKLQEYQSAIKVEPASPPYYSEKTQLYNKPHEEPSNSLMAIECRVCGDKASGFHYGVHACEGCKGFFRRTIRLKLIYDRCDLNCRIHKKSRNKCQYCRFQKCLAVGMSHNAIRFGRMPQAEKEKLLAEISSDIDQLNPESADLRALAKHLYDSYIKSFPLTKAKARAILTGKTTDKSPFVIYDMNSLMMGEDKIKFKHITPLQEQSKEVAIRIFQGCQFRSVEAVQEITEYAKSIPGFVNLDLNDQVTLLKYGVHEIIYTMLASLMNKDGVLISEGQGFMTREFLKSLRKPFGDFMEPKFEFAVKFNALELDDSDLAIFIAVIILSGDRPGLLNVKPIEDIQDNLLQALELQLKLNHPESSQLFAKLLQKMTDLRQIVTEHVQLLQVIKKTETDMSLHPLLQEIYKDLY
Sequence of Nuclear receptor subfamily 1 group I member 2 (Homo sapiens) (O75469 whole entry, looked up, the tested form may be a part): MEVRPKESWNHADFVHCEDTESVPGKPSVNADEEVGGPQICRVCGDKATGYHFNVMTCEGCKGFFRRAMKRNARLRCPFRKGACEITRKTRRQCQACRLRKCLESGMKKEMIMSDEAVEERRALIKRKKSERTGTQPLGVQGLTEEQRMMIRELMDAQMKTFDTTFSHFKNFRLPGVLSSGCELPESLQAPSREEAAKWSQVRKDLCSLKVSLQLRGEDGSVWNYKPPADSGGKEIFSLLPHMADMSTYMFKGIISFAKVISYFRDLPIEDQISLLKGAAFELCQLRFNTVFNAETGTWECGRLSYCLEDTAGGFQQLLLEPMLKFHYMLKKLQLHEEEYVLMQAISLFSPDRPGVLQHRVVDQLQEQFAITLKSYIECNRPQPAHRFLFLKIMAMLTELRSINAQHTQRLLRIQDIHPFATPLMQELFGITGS

`OCCCl`: the molecule was called inactive in assay [1], in assay [2], in [3], in [4], in assay [5] and in [6]. In addition, the call in [7], in assay [8], in assay [9], in assay [10], in assay [11] and in assay [12] was inactive. Further, the outcome in assay [13], in [14], in assay [15], in assay [16] and in assay [17] was inactive.
Consider `CCOc1cccc(C2(N3CCN(c4ccccc4)CC3)CCC(C)CC2)c1` (centres undefined), for which the molecule was classed as inactive in [1], in assay [3], in [18], in [5], in assay [19] and in assay [7]. Moreover, the result in assay [9], in [11], in assay [12], in assay [13], in assay [14] and in assay [15] was inactive. Besides, the outcome in assay [16] and in assay [17] was inactive.
Take `O=C(O)C1C2CCC(O2)C1C(=O)O` (centres undefined): the molecule was called inactive in [1], in assay [2], in assay [3], in assay [4], in assay [6] and in assay [7]. For the same molecule, the molecule was called inactive in assay [20], in assay [9], in assay [10], in assay [12], in assay [13] and in [14]. Moreover, the result in assay [15], in assay [16] and in [17] was inactive. Moreover, the half-maximal activity concentration (AC50) – broadly, the concentration giving half of the maximal activity seen – in assay [5] was 20.5 µM (active); in assay [11], 18.6 µM (active).
For `O=[N+]([O-])C(Br)(CO)CO`, the result in assay [1], in assay [18], in assay [19], in assay [7], in assay [8] and in assay [20] was inactive. Also, the outcome in assay [9], in assay [10] and in assay [12] was inactive. Also, the AC50 in assay [3] is 33.4 µM (active); in assay [11], 32.6 µM (active); in assay [13], 30.5 µM (active); in [14] it was 28.9 µM (active); in assay [15], 16.5 µM (active); in [16] it was 35.8 µM (active). Besides, the concentration at half-maximal activity (AC50) in assay [17] is 34.9 µM (active).
